The record followed here is PubChem BioAssay (NCATS).

Molecules are shown by their SMILES. Inconclusive results are not listed. Activity calls are given as the source filed them. The call rests on the fitted dose curve; in most records, active means well fitted cell-killing curve with a large enough effect; inconclusive means small, poorly fitted or top-dose-only effect; inactive means flat fitted curve, though single readings scatter.

The assay can be described thus: Cell Viability - LYMP2-016 (AID 984). Further: nearly all actives have a fitted effect of over 55% in size. To be noted: LYMP2-016 lymphoblastoid cell viability, qHTS; series mostly up to 92.2 µM. The text has this:
NIH Chemical Genomics Center [NCGC]
NIH Molecular Libraries Screening Centers Network [MLSCN]
National Institutes of Environmental Health Sciences [NIEHS]
National Toxicology Program [NTP]
We have developed a 1536-well cell-based assay for quantitative high throughput screening (qHTS) against a number of cell lines to determine in vitro cytotoxicity of small molecules. This particular assay uses a human lymphoblastoid cell line (LYMP2-016) purchased from Coriell Institute for Medical Research.
NCGC Assay Protocol Summary:
The CellTiter-Glo luminescent cell viability assay (Promega) is a homogeneous method to measure the number of viable cells in culture. The end point readout of this assay is based on quantitation of intracellular ATP, an indicator of metabolic activity, using the luciferase reaction. Luciferase catalyzes the oxidation of beetle Luciferin to oxyluciferin and light in the presence of ATP. The luminescent signal is proportional to amount of ATP present.
Using the CellTiter-Glo luminescent cell viability assay, the amount of cellular ATP was measured in the lymphoblastoid cell line with complete culture medium following compound treatment for 24 hours. The assay was performed in opaque white Kalypsys 1536-well plates. In the screen, tetraoctylammonium bromide was used as positive control. Library compounds were measured for their ability to cause acute toxicity in the cell line, as reflected by a decrease in intracellular ATP levels, in a concentration-dependent manner. […] AC50 values were determined from concentration-response data modeled with the standard Hill equation.
qHTS protocol for CellTiter Glo lymphoblastoid cellular assay
[Step] [Parameter] [Value] [Description]
1. Reagent; 5 uL; 2500 lymphoblastoid cells/well
2. Time; 5 hr; 37 C incubation
4. Controls; 23 nL; Tetraoctylammonium bromide 6.4pM to 92 uM
5. Time; 24 hr; 37 C incubation
6. Reagent; 5 uL; CellTiter Glo reagent
7. Time; 30 min; Room Temperature
8. Detection; Luminescence; Viewlux plate reader
Keywords: cell viability, cytotoxicity, lymphoblastoid cell line, luminescence, NTPHTS, NTPHTS_NCGC, NIEHS, DSSTox, MLSMR, MLSCN, NIH Roadmap, qHTS, NCGC
On the technique in general: In qHTS, concentration-response curves come from the screen itself.
`Cc1ccccc1O`: the call was inactive.

On to `CC(=O)/C=C/c1ccccc1`, for which the call was inactive.

Consider `O=Cc1ccccc1`, for which the molecule was called inactive.

Regarding `c1ccc(Nc2ccc3ccccc3c2)cc1`, the call was inactive.

In the case of `c1ccc2c(c1)-c1cccc3cccc-2c13`, the result was inactive.

Regarding `COC(=O)c1ccccc1C(=O)OC`, the outcome was inactive.

With `CCOc1cc(C=O)ccc1O`, the outcome was inactive.

Regarding `Oc1ccccc1Cl`, the call was inactive.

Consider `COC1=CC(=O)OC(CCc2ccc3c(c2)OCO3)C1` (configuration not stated), for which the molecule was called inactive.

As for `CCOC(=O)c1ccccc1N`, the molecule was classed as inactive.

On to `Oc1c(Cl)c(Cl)c(Cl)c(Cl)c1Cl`, for which the molecule was called inactive.

For `CC(C)(c1ccc(OCC2CO2)cc1)c1ccc(OCC2CO2)cc1` (configuration not stated), the molecule was called inactive.
